Results: PubChem BioAssay AID1159580 (chemical genetic matrix, 2015)
The campaign covered roughly 5,500 compounds. About 2,000 (36%) were called active. Roughly 18% stayed inconclusive and do not appear here. Rule as the data show it: active = normalized growth mostly below about 0.91 (no sharp cut-off); inconclusive = no clear call, values can overlap the other calls; inactive = mostly above about 0.92. This is one part of the list.

Assay: chemical genetic growth profiling, strain panel (AID 1159580);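 also: tested at 20 µM; growth read once vehicle control cultures reached saturation at 30 °C; 1 = growth at the plate median or of vehicle wells; lower values mean less growth of the strain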
Settings: growth OD

Measured: normalized growth

CC1(C)OC(=O)NC1=O
inactive: S. cerevisiae deletion strains, locus YJR075W, strain HOC1, hits give low values 0.981 | S. cerevisiae deletion strains, locus YKL009W, strain mrt4, hits give low values 0.966 | S. cerevisiae deletion strains, locus YKL068W, hits give low values 0.988 | S. cerevisiae deletion strains, locus YKL085W, strain MDH1 (second series), hits give low values 1.06 | S. cerevisiae deletion strains, locus YKL085W, strain MDH1, hits give low values 1.06 | S. cerevisiae deletion strains, locus YKL160W, strain elf1, hits give low values 1.01 | S. cerevisiae deletion strains, locus YKR001C, strain vps1, hits give low values 1.01 | S. cerevisiae deletion strains, locus YKR026C, strain gcn3, hits give low values 0.994 | S. cerevisiae deletion strains, locus YKR091W, strain srl3, hits give low values 1.01 | S. cerevisiae deletion strains, locus YLL001W, strain dnm1, hits give low values 1.02 | S. cerevisiae deletion strains, locus YLL026W, hits give low values 1.01 | S. cerevisiae deletion strains, locus YLL041C, strain sdh2, hits give low values 1.01 | S. cerevisiae deletion strains, locus YLR027C, strain aat2, hits give low values 1.01 | S. cerevisiae deletion strains, locus YLR039C, strain RIC1, hits give low values 1.02 | S. cerevisiae deletion strains, locus YLR058C, strain SHM2, hits give low values 0.983 | S. cerevisiae deletion strains, locus YLR102C, strain apc9, hits give low values 0.981 | S. cerevisiae deletion strains, locus YLR113W, strain HOG1, hits give low values 1.02 | S. cerevisiae deletion strains, locus YLR221C, strain rsa3, hits give low values 0.991 | S. cerevisiae deletion strains, locus YLR258W, strain gsy2, hits give low values 1 | S. cerevisiae deletion strains, locus YLR262C, strain YPT6 (second series), hits give low values 1.03 | S. cerevisiae deletion strains, locus YLR262C, strain YPT6, hits give low values 0.97 | S. cerevisiae deletion strains, locus YLR268W, strain sec22, hits give low values 0.989 | S. cerevisiae deletion strains, locus YLR320W, strain mms22, hits give low values 0.975 | S. cerevisiae deletion strains, locus YLR330W, strain CHS5, hits give low values 0.996 | S. cerevisiae deletion strains, locus YLR342W, strain FKS1 (second series), hits give low values 1.04 | S. cerevisiae deletion strains, locus YLR342W, strain FKS1, hits give low values 1.02 | S. cerevisiae deletion strains, locus YLR357W, strain rsc2, hits give low values 1.03 | S. cerevisiae deletion strains, locus YLR370C, strain arc18, hits give low values 1.02 | S. cerevisiae deletion strains, locus YLR371W, strain rom2, hits give low values 0.98 | S. cerevisiae deletion strains, locus YLR384C, strain iki3, hits give low values 1.01 | S. cerevisiae deletion strains, locus YLR418C, strain cdc73, hits give low values 0.958 | S. cerevisiae deletion strains, locus YML016C, strain PPZ1, hits give low values 0.997 | S. cerevisiae deletion strains, locus YML032C, strain rad52, hits give low values 0.98 | S. cerevisiae deletion strains, locus YML120C, strain ndi1, hits give low values 1.02 | S. cerevisiae deletion strains, locus YML124C, strain tub3, hits give low values 0.983 | S. cerevisiae deletion strains, locus YMR058W, strain fet3, hits give low values 1.03 | S. cerevisiae deletion strains, locus YMR078C, strain ctf18, hits give low values 0.971 | S. cerevisiae deletion strains, locus YMR125W, strain sto1, hits give low values 1.05 | S. cerevisiae deletion strains, locus YMR129W, hits give low values 1.01 | S. cerevisiae deletion strains, locus YMR205C, strain PFK2, hits give low values 1.02 | S. cerevisiae deletion strains, locus YMR223W, strain ubp8, hits give low values 0.964 | S. cerevisiae deletion strains, locus YMR231W, strain pep5, hits give low values 1.01 | S. cerevisiae deletion strains, locus YMR263W, strain SAP30, hits give low values 0.981 | S. cerevisiae deletion strains, locus YMR307W, strain GAS1, hits give low values 1.05 | S. cerevisiae deletion strains, locus YNL067W, strain RPL9B, hits give low values 0.972 | S. cerevisiae deletion strains, locus YNL071W, strain lat1, hits give low values 1 | S. cerevisiae deletion strains, locus YNL153C, strain GIM3, hits give low values 0.989 | S. cerevisiae deletion strains, locus YNL183C, strain NPR1, hits give low values 0.975 | S. cerevisiae deletion strains, locus YNL209W, strain ssb2, hits give low values 0.996 | S. cerevisiae deletion strains, locus YNL233W, strain BNI4, hits give low values 0.983 | S. cerevisiae deletion strains, locus YNL248C, strain rpa49, hits give low values 1.07 | S. cerevisiae deletion strains, locus YNL250W, strain rad50, hits give low values 0.967 | S. cerevisiae deletion strains, locus YNL271C, strain bni1, hits give low values 0.966 | S. cerevisiae deletion strains, locus YNL298W, strain CLA4, hits give low values 0.971 | S. cerevisiae deletion strains, locus YNL307C, strain MCK1, hits give low values 0.983 | S. cerevisiae deletion strains, locus YNL322C, strain KRE1 (second series), hits give low values 1.01 | S. cerevisiae deletion strains, locus YNL322C, strain KRE1, hits give low values 1.01 | S. cerevisiae deletion strains, locus YNR049C, strain mso1, hits give low values 1.01 | S. cerevisiae deletion strains, locus YNR052C, strain pop2, hits give low values 0.971 | S. cerevisiae deletion strains, locus YOL006C, strain TOP1, hits give low values 0.926 | S. cerevisiae deletion strains, locus YOL012C, strain htz1 0.866 | S. cerevisiae deletion strains, locus YOL147C, strain pex11, hits give low values 0.973 | S. cerevisiae deletion strains, locus YOR001W, strain rrp6, hits give low values 1.02 | S. cerevisiae deletion strains, locus YOR061W, strain CKA2, hits give low values 0.994 | S. cerevisiae deletion strains, locus YOR069W, strain VPS5, hits give low values 0.991 | S. cerevisiae deletion strains, locus YOR070C, strain gyp1, hits give low values 0.999 | S. cerevisiae deletion strains, locus YOR080W, strain dia2, hits give low values 1.02 | S. cerevisiae deletion strains, locus YOR083W, strain WHI5, hits give low values 0.987 | S. cerevisiae deletion strains, locus YOR106W, strain vam3, hits give low values 1.03 | S. cerevisiae deletion strains, locus YOR136W, strain idh2, hits give low values 0.974 | S. cerevisiae deletion strains, locus YOR144C, strain elg1, hits give low values 0.976 | S. cerevisiae deletion strains, locus YOR184W, strain ser1, hits give low values 0.966 | S. cerevisiae deletion strains, locus YOR231W, strain MKK1, hits give low values 1.04 | S. cerevisiae deletion strains, locus YOR265W, strain rbl2, hits give low values 1.01 | S. cerevisiae deletion strains, locus YOR270C, strain vph1, hits give low values 1.07 | S. cerevisiae deletion strains, locus YOR290C, strain snf2, hits give low values 1.02 | S. cerevisiae deletion strains, locus YOR316C, strain cot1, hits give low values 0.98 | S. cerevisiae deletion strains, locus YPL051W, strain arl3, hits give low values 1.01 | S. cerevisiae deletion strains, locus YPL078C, strain atp4, hits give low values 1.01 | S. cerevisiae deletion strains, locus YPL106C, strain sse1, hits give low values 0.997 | S. cerevisiae deletion strains, locus YPL240C, strain hsp82, hits give low values 0.996 | S. cerevisiae deletion strains, locus YPL256C, strain CLN2, hits give low values 1.08 | S. cerevisiae deletion strains, locus YPR119W, strain clb2, hits give low values 0.977 | S. cerevisiae deletion strains, locus YPR141C, strain kar3, hits give low values 0.958 | S. cerevisiae deletion strains, locus YPR163C, strain tif3, hits give low values 0.982 | S. cerevisiae deletion strains, locus YPR167C, strain met16, hits give low values 0.972 | S. cerevisiae deletion strains, strain wtn01, hits give low values 0.982 | S. cerevisiae strains, strain wild type, hits give low values 0.998
